# FXIa mix inh: inhibitors of human coagulation factor XIa, pooled mixtures | P03951 | purified FXIa, fluorogenic substrate | inhibition, % at 5 µM | hit rate 0.19% among 62,000;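 further: each value is inhibition by a whole ten-compound pool holding the compound; 0% = enzyme with no mixture and 100% = wells lacking enzyme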
# hDAT+cocaine: human DAT dopamine uptake with cocaine, either direction. Q01959. LLC-PK1 hDAT cells, [14C]-dopamine uptake with cocaine IC80; actives deviate in either direction. B-score at 10 µM. hit rate 1.3% among 110,000. AID 449768;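 active means Z score or B-score, a plate-position-corrected score, falls beyond the plate's 99.7% confidence bounds, in either direction; inactive means both scores lie inside the 99.7% bounds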;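 further: scored against the spread of the other compound wells on the same plate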
# D1 allo mod: allosterically modulates the human D1 dopamine receptor; P21728; HEK293 D1, CRE-luciferase, dopamine EC30 potentiation; actives deviate in either direction; B-score at 10 µM; hit rate 5.9% among 58,000;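 active means luminescence count or its row- and column-corrected plate score outside the 99.7% band of the plate's sample wells, on either side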
# Target sequence (P21728 whole entry, looked up): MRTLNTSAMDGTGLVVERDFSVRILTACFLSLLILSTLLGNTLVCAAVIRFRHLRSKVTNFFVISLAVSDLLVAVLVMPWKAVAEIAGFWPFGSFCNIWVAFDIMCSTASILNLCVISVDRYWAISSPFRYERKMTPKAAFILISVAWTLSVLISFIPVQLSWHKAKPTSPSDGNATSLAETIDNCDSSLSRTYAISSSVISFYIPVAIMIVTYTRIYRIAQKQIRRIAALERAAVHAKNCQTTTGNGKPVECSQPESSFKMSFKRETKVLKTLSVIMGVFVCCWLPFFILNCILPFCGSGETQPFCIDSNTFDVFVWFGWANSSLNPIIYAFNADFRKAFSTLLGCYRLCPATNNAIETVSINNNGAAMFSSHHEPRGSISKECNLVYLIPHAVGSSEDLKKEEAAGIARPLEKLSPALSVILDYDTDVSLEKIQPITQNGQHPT
# M1 agonist: agonists of M1 muscarinic receptor; CHO-M1 cells, Fluo-4 calcium fluorescence, agonist mode; stronger effect = higher value; B-score at 10 µM; hit rate 3% among 64,000;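 active means fluorescence rise, raw or as B-score row- and column-corrected plate score, outside the 99.7% band of its plate's samples, either direction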
# M1 antag: antagonists of rat M1 muscarinic receptor; B-score at 10 µM; hit rate 3.4% among 64,000; P08482; CHO-M1 cells, Fluo-4 calcium, ACh EC80 antagonist mode; stronger effect = lower value;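 active means calcium fluorescence response, raw or row-and-column corrected B-score, differing from the plate sample mean either way at a set confidence level, mostly lower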
# FXIIa inh mix: inhibitors of human coagulation factor XIIa, pooled mixtures; P00748; purified FXIIa, fluorogenic substrate; inhibition, % at 5 µM; hit rate 0.2% among 62,000;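 further: 0% = enzyme without compound and 100% = no enzyme blank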
# M1 antag conf: confirmation of rat M1 muscarinic receptor antagonists. CHO-M1 cells, Fluo-4 calcium, ACh EC80 antagonism; stronger effect = lower value. hit rate 43% among 1,700. shares compounds with M1 antag. calcium response (max-min fluorescence) at 10 µM;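 active means calcium response below the same-plate mean of wells given acetylcholine alone at its 80%-effect dose, minus 3 SD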;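 further: raw fluorescence intensity difference in arbitrary instrument units and not normalized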
# mGluR4 antag: selectivity test for M1 antagonists: human mGluR4 receptor; CHO-mGluR4 calcium flux, Fluo-4 fluorescence, glutamate EC80; stronger effect = lower value; hit rate 0.9% among 1,700; shares compounds with M1 antag; fluorescence response (max-min) at 10 µM; AID 678;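 active means fluorescence response below the plate's average for near-maximal glutamate wells, less 3 SD of those wells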;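 further: raw unnormalized fluorescence span taken in the window right after glutamate addition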
# * = called active by the depositor; x = no result shown. This is a sample that favours compounds with a hit; in the whole collection about 7.4% have one here. Unless noted, no stated cut-off is given here; in the data, active means inhibition above about 20% (passing the limit was not always enough); inactive means the rest.
SMILES,FXIa mix inh,hDAT+cocaine,D1 allo mod,M1 agonist,M1 antag,FXIIa inh mix,M1 antag conf,mGluR4 antag
CCN(CC)Cc1cc(C(C)=O)ccc1OCC(C)C,x,0.0187,x,-0.379,-0.322,x,x,x
O=C(CSc1nnc(-c2cccs2)n1-c1ccccc1)N1CCc2ccccc21,2.6,x,-0.175,0.147,-3.01*,6.7,457,205
Cn1cc(C(=O)NCCN2CCN(c3ccccc3F)CC2)c2c3ccccc3n(C)c2c1=O,-1.5,x,-2.05,-0.164,-4.33*,3.7,453,161
CCCCOc1ccc(CN2CCCCC2)cc1,7.8,-0.897,0.0473,-0.26,-5.12*,4.5,283*,262
O=C(Nc1ccccc1)OCCNC(=O)c1ccccc1,1.4,-0.263,0.383,-0.609,0.0955,-1.0,x,x
CCCCN(C)C(=O)C1CCN(C/C(C)=C/c2ccccc2)CC1,-0.1,0.436,-0.669,-0.598,-4.01*,-17.6,520*,222
COc1ccc(CCn2c(SCC(=O)Nc3cc(C)on3)nc3ccsc3c2=O)cc1OC,8.4,x,-0.443,2.9,-1.66*,21.8*,596,212
CCCCCCOC(=O)CCn1[nH]c(=O)c2ccccc2c1=O,x,0.293,0.541,-0.938,0.059,x,x,x
Cc1cc(C(=O)OCC(=O)c2ccc3c(c2)NC(=O)CO3)c2ccccc2n1,x,0.392,x,x,x,x,x,x
Cc1n[nH]c(=O)nc1NCc1ccccc1,4.4,-0.0352,0.193,0.353,0.306,-0.8,x,x
CC1CCN(CCc2nc3cc(NC(=O)Nc4ccccc4)ccc3n2C)CC1,3.3,0.479,-0.241,-1.11,-10.2*,-23.1,302*,209
O=C(Cn1nnc(-c2cccc(C(F)(F)F)c2)n1)N1CCOCC1,9.5,0.919,-1.67,-0.773,-2.13*,-14.9,661,182
O=C(O)CCCCCN1C(=O)CSC1=S,0.3,-1.29,-0.0179,0.293,-6.39*,10.4,667,241
COc1ccccc1-n1c(SCC(=O)N2CCc3ccccc32)nc2c(c1=O)SCC2,x,1.16,x,x,x,x,x,x
c1ccc(CN2CCN(CCN3CCn4c3nc3ccccc34)CC2)cc1,1.8,-0.0174,0.0339,0.133,-2.05*,6.1,566*,252
CC(C)(C)c1ccc(C2=CC(c3ccccc3)n3ncnc3N2)cc1 (configuration not stated),x,-0.605,x,x,x,x,x,x
COc1ccc(C)cc1NC(=O)c1cnc2scc(C)n2c1=O,8.4,-0.867,-0.603,-0.683,0.435,4.9,x,x
CCOC(=O)c1c(C)oc2ccc(O)c(CN(C)C)c12,13.4,0.00253,-1.34,-0.00901,-1.3*,5.3,460,234
CCOCCc1nnc(NC(=O)c2cccs2)s1,7.7,0.45,-0.0412,-0.132,-0.373,23.1,x,x
Cc1ccc(C2CC(c3ccco3)n3nc(N)nc3N2)cc1 (configuration not stated),4.3,0.0683,x,0.423,-0.1,-3.6,x,x
Cc1nn(C)c(C)c1S(=O)(=O)N1CCCC(C(=O)N2CCN(c3ccccc3)CC2)C1 (configuration not stated),7.3,x,-0.193,-0.739,-2.27*,4.0,617,257
O=C(CN1CCN(c2ccc(F)cc2)CC1)Nc1ccc(-n2cnnn2)cc1,x,0.209,-1.52,-0.612,-0.262,x,x,x
Brc1ccccc1-c1nnc2sc(Cc3ccccc3)nn12,0.5,1.11,1.69,0.22,-0.0606,-1.2,x,x
CCCCOc1ccc(C(=O)N2CCC(C)CC2)cc1,4.1,2.05,-0.0605,0.667,0.0838,-1.1,x,x
COc1ccc(OC)c(CNC(=O)C2CCN(C(=O)N(C)C)CC2)c1,2.8,-0.604,1.83,-0.32,-3.04*,0.0,644,266
SMILES,FXIa mix inh,hDAT+cocaine,D1 allo mod,M1 agonist,M1 antag,FXIIa inh mix,M1 antag conf,mGluR4 antag
O=C(CN1CCCC1)Nc1ccc(NC(=O)Nc2ccccc2Cl)cc1,3.2,1.73,-0.828,-0.246,-1.73*,17.3,580,277
O=C(COc1ccccc1Cl)NC(=O)NC1CCCC1,7.9,1.01,-0.169,-0.271,-8.73*,2.1,233*,267
N#CCCN1CCN(S(=O)(=O)c2ccc(S(=O)(=O)NCc3ccccc3)cc2)CC1,0.6,-0.0271,-0.114,0.515,-3.45*,1.0,673,255
CNc1sc(C(=O)c2ccccc2F)c(N)c1-c1nc2ccccc2s1,x,-0.348,x,x,x,x,x,x
c1ccc2c(c1)ncn2CCCCOc1ccc2c(c1)CCC2,x,1.19,x,x,x,x,x,x
Cn1c(C(=O)NCCN2CCCCCC2)cc2c(=O)n(C)c3ccccc3c21,6.7,-0.0686,-0.261,1.74,-3.69*,27.4,430*,209
Cc1ccc(N(CC(=O)Nc2ccc3c(c2)OCCO3)S(=O)(=O)c2c(C)noc2C)cc1,7.3,-0.718,-1.31,1.34,-3.02*,2.5,529,219
Cc1noc(C)c1COC(=O)c1cccnc1SCC(=O)Nc1ccc2c(c1)OCO2,5.2,0.423,2,-1.61,-6.2*,-1.1,132*,242
Cc1ccc(S(=O)(=O)N2CCN(C3CCN(Cc4ccccc4)CC3)CC2)cc1,7.5,-0.499,0.055,-0.031,-14.6*,3.4,292*,265
Cc1onc(-c2c(F)cccc2Cl)c1C(=O)Nc1nnc(C2CC2)s1,9.9,-0.0126,x,1.14,-4.12*,4.0,481*,223
O=C(CNC1CCCCC1)N1CCc2ccccc2C1,x,-0.978,x,x,x,x,x,x
C=CCn1c(SCC(=O)OC)nc2sc3c(c2c1=O)CCN(C)C3,x,0.00827,x,0.0305,-5.26*,x,198*,212
N#Cc1nc(-c2ccccc2)oc1NCc1ccco1,x,-2.47,x,x,x,x,x,x
CCCS(=O)(=O)N1CCC(C(=O)N2CCC(Cc3ccccc3)CC2)CC1,9.0,0.516,-0.0222,0.309,-0.419,-19.5,x,x
CCCCNC(=O)c1ccc2c(c1)ncn2C1CCCC1,x,-0.196,x,x,x,x,x,x
COc1ccc(C(=S)NC2CCCCC2)cc1,x,-0.377,x,x,x,x,x,x
CC(C)=CCC/C(C)=C/CCC(C)NCCN1CCNCC1 (configuration not stated),-9.9,-1.54,-0.375,-0.0803,-6.57*,0.6,390*,262
CC1CCN(CCc2nc3cc(NS(=O)(=O)c4ccc(F)cc4)ccc3n2C)CC1,-1.3,x,0.0906,-0.101,-4*,5.6,405*,267
Oc1ccccc1Oc1ncc(Br)c(N2CCOCC2)n1,11.2,-0.000176,3.05,-0.346,-16.9*,1.3,16*,258
Cc1cn(C(=O)c2ccccc2)c(=S)n1-c1ccc(Cl)cc1,x,-0.00546,x,x,x,x,x,x
CC(C)(C)n1nnnc1C(c1ccccc1)N1CCc2ccccc2C1 (configuration not stated),11.4,-0.121,-0.69,0.00983,-12.1*,-7.6,368*,211

# Compound activity (PubChem)
